Source: PubChem BioAssay (EPA / NIEHS)
Inconclusive results are not listed. Activity calls are given as the source filed them. Rule for the calls, unless noted: active = hit-call score of the fitted dose curve at least 0.9, where 1 is the maximum; inactive = score below 0.9.

Legend:
[1] = ATG_TGFb_CIS: Attagene CIS-FACTORIAL HepG2 Assay for human Transforming Growth Factor (TGF) (AID 2282967); settings: HepG2 Attagene CIS TGFb reporter, mRNA transcription; actives raise or lower the signal
In short: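 Transcript-level reporter readout: HepG2 transfectants, 24 h exposure, RNA to cDNA, reporter-specific PCR, fluorescent primer extension, capillary sizing against ROX standards. Gain- or loss-of-signal relative to DMSO.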

[2] = ATG_VDRE_CIS: Attagene CIS-FACTORIAL HepG2 Assay for human Vitamin D Receptor Element (VDRE) (AID 2282968); settings: HepG2 VDRE cis-reporter transcription, actives raise or lower the signal
In short: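 Transiently transfected HepG2 cells carrying cis-regulated reporter transcription units were exposed for 24 h. Reporter mRNA was measured by RT-PCR with fluorescent labelling and capillary electrophoresis, and fitted in both directions against DMSO.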

[3] = molecular target: X-box-binding protein 1 (Homo sapiens) (UniProt P17861); test: ATG_Xbp1_CIS: Attagene CIS-FACTORIAL HepG2 Assay for human X-box Binding Protein 1 (XBP1) (AID 2282972); settings: HepG2 XBP1 cis-element reporter, Attagene multiplex; actives raise or lower the signal
In short: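 HepG2, transient MRTU transfection (cis-promoter driven), 24 h compound exposure. Total RNA → oligo(dT) RT → PCR → 6-FAM labeling → HpaI cut → CE. Bidirectional fit vs DMSO.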

[4] = ATG_M_19_TRANS: Attagene TRANS-FACTORIAL HepG2 Assay for M19 Transcription Factor (Internal Marker) (AID 2282974; active = hit-call score of the fitted dose curve at least 0.9, where 1 is the maximum); settings: HepG2 Attagene TRANS-FACTORIAL M19 internal marker reporter
In short: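 HepG2 transiently transfected with GAL4-UAS multiplex reporter constructs, exposed 24 h; reporter RNA quantified by RT-PCR, 6-FAM labeling, HpaI digestion and capillary electrophoresis; internal background marker fitted upward versus DMSO.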

[5] = ATG_GAL4_TRANS: Attagene TRANS-FACTORIAL HepG2 Assay for GAL4 (Internal Marker) (AID 2282976; active = hit-call score of the fitted dose curve at least 0.9, where 1 is the maximum); settings: HepG2 Attagene TRANS GAL4 internal marker reporter
In short: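 Liver HepG2 line bearing multiplexed GAL4-UAS reporter constructs; 24 h chemical treatment. Transcripts were quantified as fluorescent fragments on capillary electrophoresis after RT-PCR and HpaI cut, with activity fitted upward from DMSO.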

[6] = molecular target: Oxysterols receptor LXR-alpha (Homo sapiens) (UniProt Q13133); test: ATG_LXRa_TRANS: Attagene TRANS-FACTORIAL HepG2 Assay for human Liver X Receptor alpha (LXRa) (AID 2282980; active = hit-call score of the fitted dose curve at least 0.9, where 1 is the maximum); settings: HepG2 Attagene TRANS reporter, LXRa transactivation
In short: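 In this multiplexed TRANS system, compounds act on HepG2 cells carrying GAL4-UAS reporter units and a receptor-GAL4 fusion for 24 h. Induced reporter RNA is amplified, fluorescently labelled and sized by capillary electrophoresis, with DMSO as baseline.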

[7] = molecular target: Oxysterols receptor LXR-beta (Homo sapiens) (UniProt P55055); test: ATG_LXRb_TRANS: Attagene TRANS-FACTORIAL HepG2 Assay for human Liver X Receptor beta (LXRb) (AID 2282981; active = hit-call score of the fitted dose curve at least 0.9, where 1 is the maximum); settings: HepG2 Attagene TRANS GAL4-LXRb reporter, mRNA
In short: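 HepG2 cells transiently transfected with GAL4-UAS reporter units for chimeric NR-Gal4 proteins, dosed for 24 h. Reporter transcripts measured by RT-PCR and capillary electrophoresis; gain-of-signal fitting relative to DMSO.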

[8] = molecular target: Transcriptional activator Myb (Homo sapiens) (UniProt P10242); test: ATG_Myb_CIS: Attagene CIS-FACTORIAL HepG2 Assay for human Myeloblastosis (Myb) Proto-Oncogene Transcription Factor (AID 2282986); settings: HepG2 Attagene CIS-FACTORIAL Myb reporter transcription; actives raise or lower the signal
In short: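 Transiently transfected HepG2 cells carrying a multiplexed cis-promoter reporter set report endogenous Myb activity after 24 h compound exposure. Reporter mRNA is read by RT-PCR with capillary electrophoresis of fluorescent products, fitted bidirectionally against DMSO.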

[9] = ATG_NFI_CIS: Attagene CIS-FACTORIAL HepG2 Assay for human Nuclear Factor I (NFI) (AID 2282989); settings: HepG2 cis-regulatory reporter, NFI response element transcription; actives raise or lower the signal
In short: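 After transient transfection of HepG2 with cis-promoter reporter constructs and 24 h dosing, RNA is reverse-transcribed, amplified, 6-FAM end-labelled and HpaI-digested before capillary analysis. Bidirectional curve fitting against DMSO.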

[10] = molecular target: Nuclear receptor subfamily 1 group I member 3 (Homo sapiens) (UniProt Q14994); test: ATG_CAR_TRANS: Attagene TRANS-FACTORIAL HepG2 Assay for human Constitutive Androstane Receptor (CAR) (AID 2282969; active = hit-call score of the fitted dose curve at least 0.9, where 1 is the maximum;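 note: activators raise reporter mRNA above DMSO so AC50 marks induction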); settings: HepG2 Attagene TRANS-FACTORIAL CAR reporter
In short: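 HepG2 cells transiently transfected with GAL4-UAS reporter units; TRANS format reads activity of exogenous chimeric NR-Gal4 protein. After 24 h dosing, reporter mRNA quantified by RT-PCR, 6-FAM labelling and capillary electrophoresis; gain of signal fitted against DMSO.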

[11] = molecular target: Nuclear receptor subfamily 4 group A member 2 (Homo sapiens) (UniProt P43354); test: ATG_NURR1_TRANS: Attagene TRANS-FACTORIAL HepG2 Assay for human Nuclear Receptor Related Protein 1 (NURR1) (AID 2282985; active = hit-call score of the fitted dose curve at least 0.9, where 1 is the maximum); settings: HepG2 Attagene TRANS reporter, mRNA readout
In short: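 HepG2 cells transiently transfected with NURR1-Gal4 chimera and GAL4-UAS reporter units; after 24 hr compound exposure, reporter mRNA quantified by RT-PCR and capillary electrophoresis; gain of signal fitted against DMSO.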

[12] = molecular target: Nuclear respiratory factor 1 (Homo sapiens) (UniProt Q16656); test: ATG_NRF1_CIS: Attagene CIS-FACTORIAL HepG2 Assay for human Nuclear Respiratory Factor 1 (NRF1) Orphan Gene (AID 2282987); settings: HepG2 NRF1 cis-element reporter, Attagene multiplex; actives raise or lower the signal
In short: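 HepG2 cells transiently transfected with multiple cis-regulated reporter units, exposed 24 h. Reporter mRNAs measured by RT-PCR, fluorescent labelling, HpaI digestion and capillary electrophoresis; bidirectional fitting against DMSO.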

[13] = molecular target: Estrogen-related receptor gamma (Homo sapiens) (UniProt P62508); test: ATG_ERRg_TRANS: Attagene TRANS-FACTORIAL HepG2 Assay for human Estrogen-Related Receptor gamma (ERRg) (AID 2282977; active = hit-call score of the fitted dose curve at least 0.9, where 1 is the maximum;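 note: hits increase reporter signal over DMSO so potencies reflect activators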); settings: HepG2 Attagene TRANS reporter, ERRg transactivation
In short: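 Transfect HepG2 with multiple GAL4-UAS reporter transcription units; dose chemicals 24 h; isolate RNA, reverse-transcribe with oligo(dT), PCR-amplify, label with 6-FAM, digest with HpaI; size fragments by capillary electrophoresis. DMSO serves as negative control.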

[14] = molecular target: Glucocorticoid receptor (Homo sapiens) (UniProt P04150); test: ATG_GR_TRANS: Attagene TRANS-FACTORIAL HepG2 Assay for human Glucocorticoid Receptor (GR) (AID 2282978; active = hit-call score of the fitted dose curve at least 0.9, where 1 is the maximum;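 note: activators score as hits since higher reporter transcript over DMSO is fitted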); settings: HepG2 Attagene TRANS GR reporter, mRNA transcription
In short: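 HepG2 cells transiently transfected with GAL4-UAS reporter units and exogenous GR-Gal4 chimera, dosed 24 h. Reporter mRNA by RT-PCR, FAM labeling, HpaI digest and capillary electrophoresis; gain-of-signal fit versus DMSO.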

[15] = molecular target: Hepatocyte nuclear factor 4-alpha (Homo sapiens) (UniProt P41235); test: ATG_HNF4a_TRANS: Attagene TRANS-FACTORIAL HepG2 Assay for human Hepatocyte Nuclear Factor 4 alpha (HNF4a) (AID 2282982; active = hit-call score of the fitted dose curve at least 0.9, where 1 is the maximum); settings: HepG2 HNF4a transactivation reporter, mRNA readout
In short: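 HepG2 cells transiently transfected with HNF4a-Gal4 chimera and GAL4-UAS reporter units, dosed for 24 h. Reporter mRNA measured by RT-PCR, fluorescent primer extension and capillary electrophoresis; gain-of-signal fitted relative to DMSO.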

[16] = ATG_M_06_TRANS: Attagene TRANS-FACTORIAL HepG2 Assay for M06 Transcription Factor (Internal Marker) (AID 2282983; active = hit-call score of the fitted dose curve at least 0.9, where 1 is the maximum;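 note: reporter transcript level by RT-PCR then capillary electrophoresis fluorescence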); settings: HepG2 Attagene TRANS M06 internal marker reporter
In short: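 Internal-marker background readout from a multiplexed TRANS reporter system in HepG2; 24 h dosing; mRNA induction quantified by RT-PCR plus capillary electrophoresis fluorescence; DMSO as negative control and baseline.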

[17] = molecular target: Estrogen receptor (Homo sapiens) (UniProt P03372); test: ATG_ERa_TRANS: Attagene TRANS-FACTORIAL HepG2 Assay for human Estrogen Receptor alpha (ERa) (AID 2282970; active = hit-call score of the fitted dose curve at least 0.9, where 1 is the maximum); settings: HepG2 Attagene TRANS ERa GAL4 reporter, mRNA
In short: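 Multiplexed cell-based reporter format in HepG2: chimeric ERa-Gal4 protein drives GAL4-UAS reporter transcription. Fluorescent reporter mRNA quantified by capillary electrophoresis 24 hours after dosing; endpoint fitted as signal gain against DMSO.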

[18] = molecular target: Bile acid receptor (Homo sapiens) (UniProt Q96RI1); test: ATG_FXR_TRANS: Attagene TRANS-FACTORIAL HepG2 Assay for Farnesoid X Receptor (FXR) (AID 2282979; active = hit-call score of the fitted dose curve at least 0.9, where 1 is the maximum;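 note: hits raise reporter mRNA above DMSO so AC50 marks FXR activation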); settings: HepG2 Attagene TRANS FXR-GAL4 reporter transcription
In short: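 After 24 h chemical treatment of transfected HepG2 cells, GAL4-UAS reporter transcripts driven by an exogenous FXR-GAL4 fusion were measured by RT-PCR and capillary electrophoresis. Increases over DMSO were fitted.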

Nuclear receptor subfamily 4 group A member 2 (Homo sapiens), sequence (P43354 whole entry, looked up, the tested form may be a part): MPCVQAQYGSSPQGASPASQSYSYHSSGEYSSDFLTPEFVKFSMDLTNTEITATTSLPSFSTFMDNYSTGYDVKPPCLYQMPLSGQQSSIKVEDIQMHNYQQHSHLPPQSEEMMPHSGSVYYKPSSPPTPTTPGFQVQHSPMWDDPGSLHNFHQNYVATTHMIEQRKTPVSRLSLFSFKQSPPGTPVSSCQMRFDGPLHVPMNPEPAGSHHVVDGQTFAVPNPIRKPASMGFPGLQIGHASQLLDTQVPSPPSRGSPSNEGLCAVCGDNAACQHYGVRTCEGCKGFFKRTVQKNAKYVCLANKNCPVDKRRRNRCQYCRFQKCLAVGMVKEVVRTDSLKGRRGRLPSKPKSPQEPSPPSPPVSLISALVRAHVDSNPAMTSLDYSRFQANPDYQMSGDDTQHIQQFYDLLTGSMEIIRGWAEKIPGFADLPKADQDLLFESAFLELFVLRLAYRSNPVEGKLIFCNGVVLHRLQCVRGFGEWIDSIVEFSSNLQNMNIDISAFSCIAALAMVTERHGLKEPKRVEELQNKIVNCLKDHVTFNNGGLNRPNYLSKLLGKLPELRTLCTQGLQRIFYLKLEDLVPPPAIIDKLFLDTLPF
Oxysterols receptor LXR-beta (Homo sapiens), sequence (P55055 whole entry, looked up, the tested form may be a part): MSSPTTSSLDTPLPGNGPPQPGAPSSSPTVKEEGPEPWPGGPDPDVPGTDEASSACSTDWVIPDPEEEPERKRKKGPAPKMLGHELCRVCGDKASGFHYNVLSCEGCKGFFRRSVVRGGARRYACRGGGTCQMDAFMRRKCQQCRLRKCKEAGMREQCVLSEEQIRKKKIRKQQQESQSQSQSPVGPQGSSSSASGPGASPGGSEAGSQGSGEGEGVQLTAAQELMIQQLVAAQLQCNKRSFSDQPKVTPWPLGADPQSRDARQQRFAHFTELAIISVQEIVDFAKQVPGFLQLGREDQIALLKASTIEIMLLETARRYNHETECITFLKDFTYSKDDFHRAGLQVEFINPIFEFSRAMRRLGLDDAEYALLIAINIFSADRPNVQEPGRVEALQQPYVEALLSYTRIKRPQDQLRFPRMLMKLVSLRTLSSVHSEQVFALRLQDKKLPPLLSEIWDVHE
Transcriptional activator Myb (Homo sapiens), sequence (P10242 whole entry, looked up): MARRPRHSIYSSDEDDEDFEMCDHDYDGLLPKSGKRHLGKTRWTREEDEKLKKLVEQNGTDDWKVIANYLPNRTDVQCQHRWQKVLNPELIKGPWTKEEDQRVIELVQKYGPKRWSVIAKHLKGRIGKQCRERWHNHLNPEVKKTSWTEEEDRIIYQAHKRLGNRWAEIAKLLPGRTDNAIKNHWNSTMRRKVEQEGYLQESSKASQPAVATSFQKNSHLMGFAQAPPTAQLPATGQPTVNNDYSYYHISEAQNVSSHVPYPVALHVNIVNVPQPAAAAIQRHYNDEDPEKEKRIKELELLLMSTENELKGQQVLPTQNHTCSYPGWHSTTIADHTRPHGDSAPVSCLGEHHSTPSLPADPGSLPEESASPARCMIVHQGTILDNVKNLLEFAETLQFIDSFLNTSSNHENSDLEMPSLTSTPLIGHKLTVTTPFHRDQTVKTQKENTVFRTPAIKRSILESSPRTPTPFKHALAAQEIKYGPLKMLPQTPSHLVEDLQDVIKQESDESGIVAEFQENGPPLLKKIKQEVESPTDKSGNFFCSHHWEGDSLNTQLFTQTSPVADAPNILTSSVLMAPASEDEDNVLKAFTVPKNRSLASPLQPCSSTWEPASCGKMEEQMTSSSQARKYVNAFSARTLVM
Glucocorticoid receptor (Homo sapiens), sequence (P04150 whole entry, looked up, the tested form may be a part): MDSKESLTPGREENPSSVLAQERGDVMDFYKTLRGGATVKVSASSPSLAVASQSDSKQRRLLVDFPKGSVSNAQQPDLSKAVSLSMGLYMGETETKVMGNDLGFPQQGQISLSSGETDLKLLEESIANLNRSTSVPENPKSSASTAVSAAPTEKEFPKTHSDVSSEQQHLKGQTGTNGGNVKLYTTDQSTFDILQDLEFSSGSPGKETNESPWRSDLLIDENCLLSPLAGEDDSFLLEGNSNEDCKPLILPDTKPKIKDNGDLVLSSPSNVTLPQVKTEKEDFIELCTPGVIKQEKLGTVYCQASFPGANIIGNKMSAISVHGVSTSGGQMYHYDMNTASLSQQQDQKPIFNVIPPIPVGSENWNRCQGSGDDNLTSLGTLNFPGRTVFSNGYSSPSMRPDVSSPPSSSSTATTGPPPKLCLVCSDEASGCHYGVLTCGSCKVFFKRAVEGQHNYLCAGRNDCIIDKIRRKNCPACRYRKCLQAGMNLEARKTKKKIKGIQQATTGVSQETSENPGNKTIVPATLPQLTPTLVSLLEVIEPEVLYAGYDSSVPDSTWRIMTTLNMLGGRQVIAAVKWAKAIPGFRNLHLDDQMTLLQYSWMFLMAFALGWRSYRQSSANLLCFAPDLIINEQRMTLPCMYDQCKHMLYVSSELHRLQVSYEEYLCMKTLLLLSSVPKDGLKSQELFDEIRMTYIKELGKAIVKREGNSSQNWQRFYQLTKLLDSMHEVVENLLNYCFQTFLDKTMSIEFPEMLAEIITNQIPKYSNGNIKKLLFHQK
X-box-binding protein 1 (Homo sapiens), sequence (P17861 whole entry, looked up): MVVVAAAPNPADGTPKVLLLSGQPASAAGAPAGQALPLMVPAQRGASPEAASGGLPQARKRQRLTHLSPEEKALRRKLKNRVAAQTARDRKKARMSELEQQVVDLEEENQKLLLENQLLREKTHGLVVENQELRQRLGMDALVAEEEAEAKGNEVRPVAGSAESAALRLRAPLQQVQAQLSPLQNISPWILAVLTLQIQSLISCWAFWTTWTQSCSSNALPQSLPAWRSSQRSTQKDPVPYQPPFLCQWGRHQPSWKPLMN
Bile acid receptor (Homo sapiens), sequence (Q96RI1 whole entry, looked up, the tested form may be a part): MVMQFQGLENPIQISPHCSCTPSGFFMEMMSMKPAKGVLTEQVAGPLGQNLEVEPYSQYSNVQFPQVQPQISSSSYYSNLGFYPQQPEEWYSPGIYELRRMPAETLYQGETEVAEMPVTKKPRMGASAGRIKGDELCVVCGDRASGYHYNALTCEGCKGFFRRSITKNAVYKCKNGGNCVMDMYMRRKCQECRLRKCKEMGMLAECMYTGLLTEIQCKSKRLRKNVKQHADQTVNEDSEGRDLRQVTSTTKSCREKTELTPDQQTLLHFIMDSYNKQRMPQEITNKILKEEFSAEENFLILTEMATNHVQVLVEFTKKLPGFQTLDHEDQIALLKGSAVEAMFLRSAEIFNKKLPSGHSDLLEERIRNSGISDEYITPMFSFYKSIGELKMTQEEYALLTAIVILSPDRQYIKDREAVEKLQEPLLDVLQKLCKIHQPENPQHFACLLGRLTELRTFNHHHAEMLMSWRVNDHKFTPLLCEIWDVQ
Hepatocyte nuclear factor 4-alpha (Homo sapiens), sequence (P41235 whole entry, looked up, the tested form may be a part): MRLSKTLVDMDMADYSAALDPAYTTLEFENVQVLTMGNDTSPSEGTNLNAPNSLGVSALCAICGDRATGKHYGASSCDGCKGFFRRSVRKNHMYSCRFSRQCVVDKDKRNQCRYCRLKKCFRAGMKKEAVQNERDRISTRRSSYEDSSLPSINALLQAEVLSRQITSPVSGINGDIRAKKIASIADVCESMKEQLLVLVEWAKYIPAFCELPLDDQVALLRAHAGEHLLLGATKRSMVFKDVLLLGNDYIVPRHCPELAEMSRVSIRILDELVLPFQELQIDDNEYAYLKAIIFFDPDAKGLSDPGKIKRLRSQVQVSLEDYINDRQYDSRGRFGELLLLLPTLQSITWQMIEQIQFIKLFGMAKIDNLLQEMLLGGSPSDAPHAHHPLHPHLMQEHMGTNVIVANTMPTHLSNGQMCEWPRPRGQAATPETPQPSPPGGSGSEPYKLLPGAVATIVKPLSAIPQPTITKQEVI
Nuclear respiratory factor 1 (Homo sapiens), sequence (Q16656 whole entry, looked up): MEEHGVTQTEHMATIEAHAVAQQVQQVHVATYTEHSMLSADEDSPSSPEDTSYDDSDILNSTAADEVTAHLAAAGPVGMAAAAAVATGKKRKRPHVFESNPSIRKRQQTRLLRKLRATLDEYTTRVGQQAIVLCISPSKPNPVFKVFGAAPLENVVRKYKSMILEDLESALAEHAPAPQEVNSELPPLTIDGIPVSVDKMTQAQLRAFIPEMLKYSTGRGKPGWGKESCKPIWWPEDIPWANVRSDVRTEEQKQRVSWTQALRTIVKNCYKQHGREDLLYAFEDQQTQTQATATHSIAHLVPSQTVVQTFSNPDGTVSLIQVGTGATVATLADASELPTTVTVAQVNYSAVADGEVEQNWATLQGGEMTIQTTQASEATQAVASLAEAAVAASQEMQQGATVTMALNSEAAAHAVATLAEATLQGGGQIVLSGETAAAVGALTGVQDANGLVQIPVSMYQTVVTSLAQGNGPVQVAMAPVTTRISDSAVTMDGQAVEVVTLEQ
Nuclear receptor subfamily 1 group I member 3 (Homo sapiens), sequence (Q14994 whole entry, looked up, the tested form may be a part): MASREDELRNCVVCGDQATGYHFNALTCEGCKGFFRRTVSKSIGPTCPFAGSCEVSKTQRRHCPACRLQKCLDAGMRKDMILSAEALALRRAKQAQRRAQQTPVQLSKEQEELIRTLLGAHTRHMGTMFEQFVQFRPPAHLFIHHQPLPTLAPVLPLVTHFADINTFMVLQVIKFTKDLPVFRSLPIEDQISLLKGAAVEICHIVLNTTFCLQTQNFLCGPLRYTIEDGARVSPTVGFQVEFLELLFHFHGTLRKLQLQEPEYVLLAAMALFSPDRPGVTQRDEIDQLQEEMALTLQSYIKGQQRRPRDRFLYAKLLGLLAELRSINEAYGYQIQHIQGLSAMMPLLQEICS
Oxysterols receptor LXR-alpha (Homo sapiens), sequence (Q13133 whole entry, looked up, the tested form may be a part): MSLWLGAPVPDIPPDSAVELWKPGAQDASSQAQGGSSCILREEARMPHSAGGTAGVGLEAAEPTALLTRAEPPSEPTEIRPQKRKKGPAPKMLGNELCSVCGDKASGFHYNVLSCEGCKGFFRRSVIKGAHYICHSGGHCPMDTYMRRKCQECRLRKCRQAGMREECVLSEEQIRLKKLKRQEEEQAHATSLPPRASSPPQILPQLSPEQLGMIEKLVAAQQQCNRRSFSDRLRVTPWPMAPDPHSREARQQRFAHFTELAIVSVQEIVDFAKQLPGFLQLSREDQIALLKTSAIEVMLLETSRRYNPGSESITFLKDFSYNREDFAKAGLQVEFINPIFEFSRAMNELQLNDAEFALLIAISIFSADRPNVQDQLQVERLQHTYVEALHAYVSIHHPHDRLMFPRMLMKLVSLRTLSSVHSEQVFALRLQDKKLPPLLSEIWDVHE

Compound	outcome [1]	outcome [2]	outcome [3]	outcome [4]	outcome [5]	outcome [6]	outcome [7]	outcome [8]	outcome [9]	outcome [10]	outcome [11]	outcome [12]	outcome [13]	AC50 [14]	outcome [15]	outcome [16]	outcome [17]	outcome [14]	outcome [18]	AC50 [2]
N[C@@H](Cc1c[nH]c2ccccc12)C(=O)O	inactive	inactive	inactive	inactive	inactive	inactive	inactive	inactive	inactive											
Cc1cn([C@H]2C=C[C@@H](CO)O2)c(=O)[nH]c1=O	inactive	inactive	inactive	inactive				inactive	inactive	inactive	inactive	inactive								
CCCCOC(=O)CCCCC(=O)OCCCC	inactive	inactive	inactive	inactive				inactive	inactive		inactive		inactive	155 µM (active)	inactive	inactive				
CCCCc1nc2cccnc2n1Cc1ccc(-c2ccccc2-c2nnn[nH]2)cc1	inactive	inactive	inactive	inactive		inactive	inactive	inactive	inactive	inactive		inactive					inactive	inactive	inactive	
CN(C)CCCN1c2ccccc2Sc2ccc(Cl)cc21	inactive		inactive				inactive	inactive	inactive		inactive					inactive		inactive	inactive	11.1 µM (active)
CC(C)c1cccc(C(C)C)c1NC(=O)NS(=O)(=O)c1cc(C(C)(C)O)co1	inactive		inactive		inactive		inactive	inactive	inactive		inactive				inactive	inactive				29.7 µM (active)
